High-throughput results (PubChem)
Mdm2-MdmX inh: disrupts the human Mdm2-MdmX interaction. O15151+Q00987. SaOS-2 split-luciferase Mdm2/MdmX complementation, luminescence. inhibition, % at 8 µM. 330,000 compounds, 3% hits. AID 485346;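 active = inhibition of at least 50% at 8 µM in the primary screen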
Target sequence (O15151 whole entry, looked up): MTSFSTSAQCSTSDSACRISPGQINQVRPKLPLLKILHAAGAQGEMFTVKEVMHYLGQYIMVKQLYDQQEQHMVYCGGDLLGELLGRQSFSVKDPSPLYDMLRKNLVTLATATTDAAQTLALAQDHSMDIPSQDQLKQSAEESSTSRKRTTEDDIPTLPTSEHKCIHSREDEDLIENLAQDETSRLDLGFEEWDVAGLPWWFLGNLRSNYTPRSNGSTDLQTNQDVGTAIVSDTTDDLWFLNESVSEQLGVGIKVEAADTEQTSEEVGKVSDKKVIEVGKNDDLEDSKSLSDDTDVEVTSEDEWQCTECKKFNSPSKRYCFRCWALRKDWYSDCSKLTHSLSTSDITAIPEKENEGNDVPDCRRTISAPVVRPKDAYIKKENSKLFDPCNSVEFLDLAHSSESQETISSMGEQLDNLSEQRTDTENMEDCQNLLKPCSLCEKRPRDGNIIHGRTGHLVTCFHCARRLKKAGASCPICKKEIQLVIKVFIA
Target sequence (Q00987 whole entry, looked up): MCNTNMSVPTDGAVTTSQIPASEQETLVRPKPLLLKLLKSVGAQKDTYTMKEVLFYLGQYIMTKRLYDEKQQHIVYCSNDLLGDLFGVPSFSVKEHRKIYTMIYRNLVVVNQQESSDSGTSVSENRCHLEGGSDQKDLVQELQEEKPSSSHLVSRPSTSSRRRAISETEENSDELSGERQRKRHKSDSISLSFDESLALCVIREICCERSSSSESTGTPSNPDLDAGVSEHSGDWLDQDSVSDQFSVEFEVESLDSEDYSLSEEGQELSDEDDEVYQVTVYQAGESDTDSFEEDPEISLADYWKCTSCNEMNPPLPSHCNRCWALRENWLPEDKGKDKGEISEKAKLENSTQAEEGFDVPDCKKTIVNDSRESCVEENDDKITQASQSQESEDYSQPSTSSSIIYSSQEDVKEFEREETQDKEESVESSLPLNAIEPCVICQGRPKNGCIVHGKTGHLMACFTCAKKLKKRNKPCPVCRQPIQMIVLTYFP
CSC inhib: cancer stem cell inhibition; inhibition, % at 7.5 µM; cancer stem cell-like cells viability, luminescence; AID 2717; 300,000 compounds, 1.1% hits; in the data active = inhibition above about 75%; tested in HMLE shEcad cells
Calb FLC: affects C. albicans growth with fluconazole; C. albicans CaCi-2 (fluconazole-resistant clinical isolate) + fluconazole, Alamar Blue growth, 48 h; growth inhibition, % (concentration not given with the values); 300,000 compounds, 0.57% hits; AID 1979;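 active = growth inhibition above about 58% in most replicates, limit read from the data, passing the limit was not always enough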;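 also: all wells also contain fluconazole at 8 µg/ml as a sub-toxic cotreatment; 0% = median of DMSO wells and 100% = median of geldanamycin control wells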
Beta apoptosis: beta cell apoptosis inhibition; 300,000 compounds, 0.8% hits; INS-1E cytokine-induced death, ATP luminescence, 48 h; percent of positive-control rescue, neutral wells zero; protection from apoptosis, % (no concentration beside the values); AID 435005;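 active = Every replicate reaches about 75%, or at least half do and their mean reaches it too, limit read from the data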;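 also: 0% = cytokine-treated negative control wells and 100% = positive control rescue; higher means more ATP so stronger rescue from cytokine killing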
MPTP block: blocks calcium-induced mitochondrial swelling. isolated mouse mitochondria, Ca2+ swelling absorbance, 30 min. inhibition, % at 10 µM. 360,000 compounds, 1.4% hits. AID 602449;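 active = inhibition of 50% or more, scaled per plate between neutral and stimulator controls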;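 also: 0% = DMSO wells given calcium and 100% = 1 mM EGTA wells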
Mdm2 MdmX conf: human Mdm2/MdmX binding inhibition, confirmed. shares compounds with Mdm2-MdmX inh. luminescent assay. inhibition, % at 8 µM. 10,000 compounds, 55% hits; in the data active = inhibition above about 40%
Full FLuc ctr: counter-screen for Mdm2/MdmX inhibitors: full-length luciferase. shares compounds with Mdm2-MdmX inh. SaOS-2 full-length luciferase counterscreen, luminescence. inhibition, % at 8 µM. 6,200 compounds, 77% hits;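 active = mean inhibition at 8 µM reaching about 37%, which flags the compound as non-specific, limit read from the data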;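 also: p53-null SaOS-2 cells with luciferase driven by a doxycycline-inducible promoter; compound on cells about two nights before reading with doxycycline added after day one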
Active calls of the source: *. A selection: hits, their analogues and other compounds. The true share with any hit is near 4.8%.

How did CC1=CC(C)(C)N(S(=O)(=O)c2ccc(C)cc2)c2ccc(C)cc21 do in these assays?
Mdm2-MdmX inh: 54*; Calb FLC: 9; MPTP block: 2; Mdm2 MdmX conf: 61*; Full FLuc ctr: 108*

Results for COc1ccc(C(=O)Nc2cccc(NC(=O)c3ccc(OC)c(OC)c3)n2)cc1OC ?
Mdm2-MdmX inh: 55*; CSC inhib: 20; Calb FLC: -8; Beta apoptosis: 14; MPTP block: 1; Mdm2 MdmX conf: 49*; Full FLuc ctr: 89*

Results for COc1ccc(NC(=O)c2ccc(-c3ccc([N+](=O)[O-])cc3)o2)cc1 ?
Mdm2-MdmX inh: 9; CSC inhib: 4; Calb FLC: -2; Beta apoptosis: 1; MPTP block: 4

What do the screens show for `COc1cc(C#Cc2c(-c3cncn3C)n(C)c3ccc(-c4ccc(OC)c(OC)c4)cc23)cc(OC)c1`?
Mdm2-MdmX inh: 52*; CSC inhib: 49; Beta apoptosis: 13; MPTP block: 1; Mdm2 MdmX conf: 23

Results for Cc1cc(NS(=O)(=O)c2cn(C)nc2C)no1 ?
Mdm2-MdmX inh: -6; CSC inhib: -8; Beta apoptosis: 3; MPTP block: 2

Results for O=S1(=O)CC(N2CCCC2)CN1Cc1cn(Cc2ccc(F)cc2)nn1 (stereo not drawn) ?
MPTP block: 1

How did Cc1ccc(NC(=O)COC(=O)C2=COCCO2)c([N+](=O)[O-])c1 do in these assays?
Mdm2-MdmX inh: -4; CSC inhib: -14; Calb FLC: 0; Beta apoptosis: -2; MPTP block: -2
